# Source: PubChem
# Most compounds without a hit are left out; they make up all but 3% or so of the library.
# MITF act = MITF TRPM1 promoter activation in melanoma cells; AID 588334; activation, % at 12.5 µM; hit rate 0.75% among 300,000; SK-MEL-5 TRPM1-promoter luciferase, 24 h; % of positive control, neutral wells = 0;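 active = mean activation of at least 80% with every replicate also reaching 80%; inconclusive = mean reaches 80% but some replicate falls short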
# PfHsp90 yeast 2 = reduces growth (ATP signal) of yeast expressing P. falciparum Hsp90. inhibition, % at 9.4 µM. S. cerevisiae expressing PfHsp90, BacTiter-Glo ATP, 48 h; yeast lacking PDR1 and PDR3 efflux regulators. AID 504621. hit rate 0.32% among 310,000;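 active = every replicate shows inhibition above about 80%, whatever the replicate mean, limit read from the data; inconclusive = mean inhibition reaches the set limit but some replicate falls short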
# Wnt bcat act = activators of Wnt/beta-catenin signaling; Wnt/beta-catenin reporter cell assay, activator, plate reader; hit rate 1.2% among 300,000; AID 743398; activation, % at 9.35 µM; in the data active = activation above about 30%, passing the limit was not always enough; inconclusive = no clear call, values can overlap the other calls
# Vif imaging = HIV Vif inhibition | hit rate 0.35% among 340,000 | HEK293T cells, Vif self-association by quenched fluorescence, imaging, 24 h | inhibition, % at 7.49 µM; in the data active = inhibition above about 50%, passing the limit was not always enough; inconclusive = no clear call, values can overlap the other calls; inactive = below about 31%
# Glyco luc inh = N-linked glycosylation inhibition | D54 ERlucT glycosylation luciferase reporter, 24 h; percent of 100 nM tunicamycin response | reporter increase, % at 12.5 µM | hit rate 0.23% among 360,000;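 active = mean luciferase reporter signal, scaled so untreated is 0 and the glycosylation-blocking control 100, at or above a set limit in every replicate; inconclusive = mean reaches the limit but not every replicate does; inactive = mean below the limit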;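 also: luciferase carries N-glycosylation sites so blocking glycosylation raises the light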
# esBAF inh = inhibitors of esBAF chromatin remodeling in mouse ES cells | AID 602393 | hit rate 2% among 350,000 | reporter increase, % at 12.5 µM | Bmi1-luciferase knock-in reporter, 24 h; 100% = twice the neutral-well signal; in the data active = activation above about 40%; inconclusive = no clear call, values can overlap the other calls;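 also: a rise in the Bmi1 reporter signal indicates esBAF inhibition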
# Ring1 derepress = confirmation of esBAF inhibitors: Ring1 de-repression in mouse ESCs | 550 tested, under 10 active | fold change at 33 µM | AID 743176 | mouse ESC E14, Ring1 mRNA RT-qPCR fold change | shares compounds with esBAF inh;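 active = Ring1 gene expression raised more than 2-fold over untreated cells in both replicates at either tested dose; inconclusive = only one replicate above 2-fold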;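 also: Ring1 transcript normalised to actin housekeeping signal by TaqMan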
# Fgf4 repress = confirmation of esBAF inhibitors: Fgf4 repression in mouse ESCs | hit rate 4% among 550 | mouse ESC E14, Fgf4 mRNA qPCR fold change; hits give low values | shares compounds with esBAF inh | Fgf4 expression fold change at 33 µM | AID 743177;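 active = Fgf4 expression under 0.8 fold of control in both repeat measurements at one or both tested doses; inconclusive = under 0.8 fold in just a single repeat measurement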;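 also: Fgf4 transcript normalised to actin in duplex TaqMan qPCR; cells exposed to compound for 24 h before lysis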
# esBAF Bmi1 qPCR = confirmation of esBAF inhibitors: Bmi1 de-repression in mouse ESCs | AID 743180 | shares compounds with esBAF inh | fold change at 33 µM | mouse ESE14 ES cells, Bmi1 mRNA qPCR fold; hits give high values | 550 tested, under 10 active;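 active = Bmi1 expression fold change above 6 at either tested concentration, seen in replicate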;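 also: higher fold means more Bmi1 de-repression and stronger esBAF inhibition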
# A549 tox SP = A549 cell cytotoxicity. shares compounds with esBAF inh. plate reader. cell viability change % (negative = cytotoxic), % at 25 µM, hits read low. 550 tested, under 10 active. AID 743188; call rule not given here
# HepG2 cytotox SP = kills or reduces viability of HepG2 cells; shares compounds with esBAF inh; HepG2 cytotoxicity, plate reader; hits give low values; activity change, negative = inhibition, % at 25 µM; hit rate 4% among 550; AID 743189; in the data active = activity change below about -50%
# HEK293 tox SP = HEK293 cell cytotoxicity at single point | shares compounds with esBAF inh | plate reader | activity change, negative = inhibition, % at 25 µM, hits read low | hit rate 3% among 550; in the data active = activity change below about -38%, passing the limit was not always enough
# Hits are given with their value; 0 = inactive; ? = inconclusive; - = not tested or not shown.
SMILES,MITF act,PfHsp90 yeast 2,Wnt bcat act,Vif imaging,Glyco luc inh,esBAF inh,Ring1 derepress,Fgf4 repress,esBAF Bmi1 qPCR,A549 tox SP,HepG2 cytotox SP,HEK293 tox SP
COc1ccc(-c2ccc3n2Cc2cnnn2-c2ccccc2-3)cc1,0,0,0,-,0,82,0,0,0,0,0,0
O=[N+]([O-])c1ccccc1CNCCc1ccc(F)cc1,0,0,-,0,0,41,-,-,-,-,-,-
CC(=O)C1=C(C)OC(N)=C(C(=O)OC(C)C)C12C(=O)Nc1ccccc12 (stereo not drawn),0,0,0,0,0,0,-,-,-,-,-,-
c1ccc(CCc2ccc3n2Cc2cnnn2-c2ccccc2-3)cc1,0,0,0,-,0,0,-,-,-,-,-,-
O=[N+]([O-])c1ccccc1CNCCc1c[nH]c2ccccc12,0,0,0,0,0,0,-,-,-,-,-,-
Cc1nc(CCl)cc(=O)[nH]1,0,0,0,0,0,0,-,-,-,-,-,-
CSc1ccc(CN2CCN(c3ccccc3C)CC2)cc1,0,0,0,0,0,0,-,-,-,-,-,-
O=c1[nH]cnc2nc(-c3ccc(N(CCCl)CCCl)cc3)[nH]c12,0,0,0,0,0,74,0,0,0,-54,0,-37
c1ccc(Nc2ccc3ccccc3c2)cc1,95,0,0,0,0,74,0,?,0,0,0,0
CCN(CC)CCCN=Cc1c(O)n(CCc2ccc(F)cc2)c(=O)[nH]c1=O,0,0,-,0,0,0,-,-,-,-,-,-
